The source of these data is PMC13541613, “GHT-SELEX demonstrates unexpectedly high intrinsic sequence specificity and complex DNA binding of many human transcription factors”.

Holding throughout (assay): HT-SELEX; 20 mM HEPES pH 7, 140 mM KCl, 5 mM NaCl, 1 mM K2HPO4, 2 mM MgSO4, 100 uM EGTA, ZnSO4, 0.1% Tween20; room temperature, 1 h; high values mean tight binding
Common to all, as to conditions: protein: ivt; tags: eGFP (N-terminal); dsDNA, one strand shown

The target in one experiment is ZNF721 full-length (Homo sapiens, UniProt Q8TF20-2 1-923). Put shortly:
(§1)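 A tagged transcription factor, either full-length or its DNA-binding-domain fragment, was made in HEK293 lysate or cell-free extract, immobilised on beads and incubated with a randomized 40-base DNA library for 1 h at room temperature in HEPES/KCl low-stringency buffer containing Tween20. Washed beads were heat-eluted, and the bound DNA was PCR-amplified over successive cycles and Illumina-sequenced at ~3 million 60 bp reads per sample. The binding signal is the relative k-mer count in selected reads, where a higher value means tighter binding.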

In another experiment the target is ZNF721 DBD1 (Homo sapiens, UniProt Q8TF20-2 29-461). Put shortly:
as §1

Another experiment concerns the target ZNF721 DBD2 (Homo sapiens, UniProt Q8TF20-2 395-923). The method, boiled down:
as §1

Chain of ZNF721 DBD2 (Q8TF20 383-911): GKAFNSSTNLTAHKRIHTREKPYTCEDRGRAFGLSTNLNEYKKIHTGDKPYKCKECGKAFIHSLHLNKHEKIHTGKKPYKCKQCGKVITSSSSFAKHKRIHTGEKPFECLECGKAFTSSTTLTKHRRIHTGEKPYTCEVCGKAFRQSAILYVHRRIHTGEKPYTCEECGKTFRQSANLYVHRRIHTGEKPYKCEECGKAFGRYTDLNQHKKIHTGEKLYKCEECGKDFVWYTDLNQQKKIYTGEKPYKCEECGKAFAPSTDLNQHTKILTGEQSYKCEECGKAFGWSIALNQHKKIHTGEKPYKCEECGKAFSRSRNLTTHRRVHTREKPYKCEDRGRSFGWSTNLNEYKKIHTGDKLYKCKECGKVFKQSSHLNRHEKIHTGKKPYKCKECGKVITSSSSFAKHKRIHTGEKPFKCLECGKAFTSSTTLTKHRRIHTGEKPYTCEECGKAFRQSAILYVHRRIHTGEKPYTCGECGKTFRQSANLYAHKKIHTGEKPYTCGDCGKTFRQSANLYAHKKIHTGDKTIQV
Chain of ZNF721 DBD1 (Q8TF20 17-449): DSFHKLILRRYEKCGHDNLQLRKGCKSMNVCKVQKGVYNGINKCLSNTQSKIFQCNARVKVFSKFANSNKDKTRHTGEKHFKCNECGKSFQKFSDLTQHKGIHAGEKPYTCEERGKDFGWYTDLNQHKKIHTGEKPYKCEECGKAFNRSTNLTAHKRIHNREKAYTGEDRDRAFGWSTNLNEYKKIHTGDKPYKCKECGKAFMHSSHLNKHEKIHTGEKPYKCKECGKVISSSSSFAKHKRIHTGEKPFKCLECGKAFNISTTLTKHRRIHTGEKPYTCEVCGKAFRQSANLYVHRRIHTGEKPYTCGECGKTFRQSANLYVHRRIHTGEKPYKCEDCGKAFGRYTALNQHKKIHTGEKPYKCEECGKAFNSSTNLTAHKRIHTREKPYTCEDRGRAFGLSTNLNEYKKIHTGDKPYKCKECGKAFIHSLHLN
Chain of ZNF721 full-length (Q8TF20 other isoform, or with tags, fused parts or gaps): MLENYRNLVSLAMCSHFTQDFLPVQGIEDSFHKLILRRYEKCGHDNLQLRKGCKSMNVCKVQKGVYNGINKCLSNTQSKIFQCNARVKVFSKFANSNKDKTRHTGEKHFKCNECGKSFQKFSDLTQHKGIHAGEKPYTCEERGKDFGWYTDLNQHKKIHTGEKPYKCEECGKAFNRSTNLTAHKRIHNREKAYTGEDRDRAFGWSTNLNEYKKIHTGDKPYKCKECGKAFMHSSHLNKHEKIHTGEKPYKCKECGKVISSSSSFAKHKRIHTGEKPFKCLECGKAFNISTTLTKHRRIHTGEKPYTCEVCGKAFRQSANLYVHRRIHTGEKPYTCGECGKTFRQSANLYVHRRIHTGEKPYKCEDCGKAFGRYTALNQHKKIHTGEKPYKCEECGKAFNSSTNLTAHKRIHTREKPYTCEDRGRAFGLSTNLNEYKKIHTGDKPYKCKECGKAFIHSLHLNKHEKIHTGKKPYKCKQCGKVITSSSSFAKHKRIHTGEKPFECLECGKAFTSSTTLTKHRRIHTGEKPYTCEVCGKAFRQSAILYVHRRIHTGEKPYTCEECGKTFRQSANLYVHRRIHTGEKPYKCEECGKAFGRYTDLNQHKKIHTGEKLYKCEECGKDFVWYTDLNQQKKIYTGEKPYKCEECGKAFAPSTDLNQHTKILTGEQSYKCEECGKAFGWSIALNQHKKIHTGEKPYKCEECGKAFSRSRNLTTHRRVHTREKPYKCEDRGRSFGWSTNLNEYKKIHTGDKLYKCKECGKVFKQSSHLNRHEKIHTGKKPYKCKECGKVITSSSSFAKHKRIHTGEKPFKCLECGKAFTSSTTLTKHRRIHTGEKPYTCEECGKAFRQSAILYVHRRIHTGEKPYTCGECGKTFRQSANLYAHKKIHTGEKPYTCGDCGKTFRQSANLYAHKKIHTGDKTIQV

Consider AAAAAAAGCA, for which the binding signal was determined as 0.612 relative 10-mer count with ZNF721 full-length, 0.037 relative 10-mer count with ZNF721 DBD1 and 0.246 relative 10-mer count in the experiment with ZNF721 DBD2.

CCTCCCGCCC: the binding signal came out at 0.161 relative 10-mer count with ZNF721 full-length, 0.00656 relative 10-mer count with ZNF721 DBD1 and 0.00264 relative 10-mer count with ZNF721 DBD2.

For the sequence CCCTCCGCCC, the binding signal with ZNF721 full-length is 0.192 relative 10-mer count; with ZNF721 DBD1, 0.00936 relative 10-mer count; in the experiment with ZNF721 DBD2, 0.00491 relative 10-mer count.

Take CCCACCGACC: the values for the binding signal with ZNF721 full-length, with ZNF721 DBD1 and in the experiment with ZNF721 DBD2 were 0.127 relative 10-mer count, 0.00394 relative 10-mer count and 0.00455 relative 10-mer count, respectively.

On to CCCATCCCCC, for which the binding signal was 0.185 relative 10-mer count with ZNF721 full-length, 0.00716 relative 10-mer count with ZNF721 DBD1 and 0.00312 relative 10-mer count in the experiment with ZNF721 DBD2.

On to AAGCAGCATG, for which the results for the binding signal with ZNF721 full-length, with ZNF721 DBD1 and with ZNF721 DBD2 were 0.115 relative 10-mer count, 0.0017 relative 10-mer count and 0.137 relative 10-mer count, respectively.

CGCCACCACC: the binding signal with ZNF721 full-length turned out to be 0.108 relative 10-mer count; with ZNF721 DBD1, 0.00468 relative 10-mer count; with ZNF721 DBD2, 0.00384 relative 10-mer count.

CCGCCCCCCG: the binding signal with ZNF721 full-length amounted to 0.128 relative 10-mer count; with ZNF721 DBD1, 0.0039 relative 10-mer count; with ZNF721 DBD2 it was 0.0024 relative 10-mer count.

With CATCCCCACC, the binding signal worked out at 0.126 relative 10-mer count in the experiment with ZNF721 full-length, 0.0072 relative 10-mer count with ZNF721 DBD1 and 0.0188 relative 10-mer count with ZNF721 DBD2.

As for CCAAAAAACA, the binding signal in the experiment with ZNF721 full-length was found to be 0.16 relative 10-mer count; with ZNF721 DBD1, 0.00174 relative 10-mer count; with ZNF721 DBD2, 0.185 relative 10-mer count.

With AAAAAGCTGC, the binding signal with ZNF721 full-length is 0.229 relative 10-mer count; in the experiment with ZNF721 DBD1 it was 0.0954 relative 10-mer count; in the experiment with ZNF721 DBD2, 0.00372 relative 10-mer count.

With GGGGTGGGGA, the binding signal in the experiment with ZNF721 full-length was 0.194 relative 10-mer count; in the experiment with ZNF721 DBD1, 0.0094 relative 10-mer count; in the experiment with ZNF721 DBD2, 0.00264 relative 10-mer count.

Regarding AAAAAAAGCG, the values for the binding signal with ZNF721 full-length, with ZNF721 DBD1 and in the experiment with ZNF721 DBD2 were 0.217 relative 10-mer count, 0.0356 relative 10-mer count and 0.0422 relative 10-mer count, respectively.

As to CCCCCGCCGC, the figures for the binding signal in the experiment with ZNF721 full-length, with ZNF721 DBD1 and in the experiment with ZNF721 DBD2 were 0.128 relative 10-mer count, 0.00436 relative 10-mer count and 0.00168 relative 10-mer count, respectively.

Consider AGCTATACCA, for which the binding signal with ZNF721 full-length turned out to be 0.14 relative 10-mer count; with ZNF721 DBD1, 0.0816 relative 10-mer count; with ZNF721 DBD2, 0.003 relative 10-mer count.

Turning to CCACGCCCAC, the values for the binding signal with ZNF721 full-length, with ZNF721 DBD1 and with ZNF721 DBD2 were 0.102 relative 10-mer count, 0.00514 relative 10-mer count and 0.00431 relative 10-mer count, respectively.

In the case of GCACCACCCC, the binding signal with ZNF721 full-length was 0.103 relative 10-mer count; with ZNF721 DBD1 it was 0.00358 relative 10-mer count; in the experiment with ZNF721 DBD2, 0.00815 relative 10-mer count.

Consider CCCCCGCCAC, for which the binding signal was 0.176 relative 10-mer count with ZNF721 full-length, 0.00679 relative 10-mer count with ZNF721 DBD1 and 0.0036 relative 10-mer count with ZNF721 DBD2.

As for CCCCCCGCAC, the binding signal in the experiment with ZNF721 full-length was determined as 0.115 relative 10-mer count; with ZNF721 DBD1 it was 0.00372 relative 10-mer count; with ZNF721 DBD2 it was 0.00348 relative 10-mer count.

Regarding ACCACCCCAC, the binding signal with ZNF721 full-length came out at 0.201 relative 10-mer count; with ZNF721 DBD1 it was 0.0072 relative 10-mer count; in the experiment with ZNF721 DBD2, 0.00479 relative 10-mer count.

On to AAGCGTACCC, for which the values for the binding signal with ZNF721 full-length, in the experiment with ZNF721 DBD1 and with ZNF721 DBD2 were 0.208 relative 10-mer count, 0.104 relative 10-mer count and 0.0138 relative 10-mer count, respectively.

CCCCCGCCTC: the binding signal with ZNF721 full-length stood at 0.119 relative 10-mer count; with ZNF721 DBD1, 0.00509 relative 10-mer count; with ZNF721 DBD2 it was 0.0036 relative 10-mer count.

Consider CCCGACCACC, for which the binding signal with ZNF721 full-length came out at 0.125 relative 10-mer count; with ZNF721 DBD1 it was 0.00491 relative 10-mer count; with ZNF721 DBD2 it was 0.00372 relative 10-mer count.

Consider GCCCCGCCCC, for which the binding signal worked out at 0.124 relative 10-mer count with ZNF721 full-length, 0.00436 relative 10-mer count with ZNF721 DBD1 and 0.00156 relative 10-mer count with ZNF721 DBD2.

As to CACCCCAACC, the figures for the binding signal in the experiment with ZNF721 full-length, with ZNF721 DBD1 and with ZNF721 DBD2 were 0.142 relative 10-mer count, 0.0061 relative 10-mer count and 0.00407 relative 10-mer count, respectively.

In the case of ACCCCATCCC, the figures for the binding signal in the experiment with ZNF721 full-length, with ZNF721 DBD1 and with ZNF721 DBD2 were 0.102 relative 10-mer count, 0.00367 relative 10-mer count and 0.0024 relative 10-mer count, respectively.

Consider GCCACCCACC, for which the binding signal is 0.147 relative 10-mer count in the experiment with ZNF721 full-length, 0.00605 relative 10-mer count in the experiment with ZNF721 DBD1 and 0.00312 relative 10-mer count with ZNF721 DBD2.

As for ACCCACCCCC, the binding signal is 0.265 relative 10-mer count with ZNF721 full-length, 0.0111 relative 10-mer count in the experiment with ZNF721 DBD1 and 0.00252 relative 10-mer count in the experiment with ZNF721 DBD2.

Consider ACCGAAAAAA, for which the binding signal came out at 0.104 relative 10-mer count with ZNF721 full-length, 0.00949 relative 10-mer count with ZNF721 DBD1 and 0.0485 relative 10-mer count with ZNF721 DBD2.

As to CCCACCCGCA, the figures for the binding signal with ZNF721 full-length, in the experiment with ZNF721 DBD1 and with ZNF721 DBD2 were 0.109 relative 10-mer count, 0.00316 relative 10-mer count and 0.00563 relative 10-mer count, respectively.
